This is an account of results in PubChem BioAssay (Tox21).

Records with an inconclusive call do not appear. A call without a number means that no potency is given here. Values without a mark were called inactive. The source made the active and inactive calls. Calls come from the whole dose curve; as a rule, active = well fitted inhibition curve with a large enough effect in the repeat runs; inconclusive = weak or mixed curves; inactive = flat fitted curve, though single readings scatter.

Sequence of Luciferin 4-monooxygenase (Photinus pyralis) (P08659 whole entry, looked up): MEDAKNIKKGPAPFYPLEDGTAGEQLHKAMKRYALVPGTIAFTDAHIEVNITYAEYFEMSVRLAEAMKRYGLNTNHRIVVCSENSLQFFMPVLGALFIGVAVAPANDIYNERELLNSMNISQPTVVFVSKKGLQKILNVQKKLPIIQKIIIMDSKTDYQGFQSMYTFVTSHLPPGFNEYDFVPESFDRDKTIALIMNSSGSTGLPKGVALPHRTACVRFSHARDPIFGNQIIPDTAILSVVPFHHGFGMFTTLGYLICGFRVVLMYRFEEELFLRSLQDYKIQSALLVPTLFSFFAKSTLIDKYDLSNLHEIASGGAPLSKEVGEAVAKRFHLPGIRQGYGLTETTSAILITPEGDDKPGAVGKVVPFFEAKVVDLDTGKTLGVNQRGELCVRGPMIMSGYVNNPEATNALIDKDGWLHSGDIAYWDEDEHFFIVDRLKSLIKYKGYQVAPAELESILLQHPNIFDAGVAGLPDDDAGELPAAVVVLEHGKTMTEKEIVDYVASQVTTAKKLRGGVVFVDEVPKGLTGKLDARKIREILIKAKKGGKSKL

This assay has as its target Luciferin 4-monooxygenase (Photinus pyralis) (UniProt P08659). Description: qHTS assay to identify small molecule inhibitors of firefly luciferase (AID 1224835). Note: nearly all actives have a fitted effect of over 25% in size. Conditions: purified P. pyralis luciferase, luminescence inhibition; series mostly up to 115 µM. The text has this: U.S. Tox21 Program National Center for Advancing Translational Sciences [NCATS] NIH Chemical Genomics Center [NCGC] U.S. Environmental Protection Agency [EPA] National Institutes of Environmental Health Sciences [NIEHS] National Toxicology Program [NTP] U.S. Food and Drug Administration [FDA] Tox21 Assay Overview: Firefly (Photinus pyralis) luciferase is one of the most commonly used transcriptional reporters. Firefly luciferase reporter-gene assays are generally considered one of the most sensitive assay types (Wood, 1995; Wood, 1998). However, it was initially observed, in 1991, by Thompson et al., that compounds that resemble the substrates of firefly luciferase (FLuc) can act as competitive inhibitors of the enzyme, and that these compounds, upon interaction with luciferase in the cell, can actually stabilize the protein and increase its half-life. Previous profiling work by other groups to determine the prevalence of compounds that affect FLuc enzymatic activity (PubChem AID 411) identified that ~3% of the MLSMR library (then at ~72K) inhibited FLuc. […] Thus the Tox21 10K library is profiled for activity against FLuc using a biochemical assay of purified FLuc and KM concentrations of FLuc substrates (D-luciferin and ATP).
These assay plates were then treated with 23nL of compound or DMSO using a Kalypsys pin tool, which allows for delivery of a 6-point interplate titration of each compound to the assay plate (quantitative HTS.) 1 uL of firefly luciferase mix (containing 50 mM Tris acetate, pH 7.6, 0.04 uM P. pyralis luciferase, 0.01% Tween, 0.05% BSA and dH2O) was then delivered by FRD to each well. Luciferase activity was then measured using a ViewLux CCD imager.
In general terms: In qHTS, concentration-response curves come from the screen itself.
With `NC(=O)CF`, the Potency entry was “inactive”.
For the compound `O=C(NC(=O)c1cc(F)c(F)cc1Cl)Nc1cc(F)ccc1N1CCC(C(=O)O)CC1`, the Potency entry was “inactive”.
For `CCCCC(CC)COC(=O)c1c(Br)c(Br)c(Br)c(Br)c1C(=O)OCC(CC)CCCC` (stereo not given), the Potency entry was “inactive”.
With `CC(C)C1(C)N=C(c2ncccc2C(=O)O)NC1=O` (stereo not given), the Potency entry was “inactive”.
The same measure, in the same setting: then `CCCN(CCC)c1c([N+](=O)[O-])cc(C(C)C)cc1[N+](=O)[O-]`, with “inactive”; and `CCC[N+](CCC)(CCC)CCC`, with “inactive”.
For the compound `CC(C)c1ccc(NC(=O)N(C)C)cc1`, the Potency is 71 µM (active).
The same measure, in the same setting: the result for `Nc1cccc2ccccc12` reads “inactive”; that for `O=C(O)COc1cc(Cl)c(Cl)cc1Cl`, “inactive”.
The same measure, in the same setting: then `C[N+]1(CCF)[C@@H]2CC[C@H]1CC(OC(=O)C(O)(c1ccccc1)c1ccccc1)C2` (stereo not given in full), with “inactive”; and `O=S(=O)(c1ccccc1)c1ccccc1`, with “inactive”.
The same measure, in the same setting: the result for `O=C(O)c1ccc(=O)[nH]c1` reads “inactive”.
As to `CCCCNC(=O)OCC#CI`, the Potency result was “inactive”.
Turning to `O=P(OCC(Br)CBr)(OCC(Br)CBr)OCC(Br)CBr` (stereo not given), the Potency result is “inactive”.
On the same count and under the same terms, the result for `COP(=O)(OC)OC(Br)C(Cl)(Cl)Br` (stereo not given) reads “inactive”; that for `CCCC1CCCCN1` (stereo not given), “inactive”; that for `COC1=CC(=O)O[C@@H](/C=C/c2ccc3c(c2)OCO3)C1`, 60.6 µM (active).
Consider `Cc1cccc(C)c1NC1=NCCCS1`, for which the Potency entry is “inactive”.
Still for that read-out and setting: the result for `Clc1ccc2ccccc2c1` reads “inactive”.
As to `C[C@H](N)[C@H](O)c1ccc(O)c(O)c1`, the Potency entry was “inactive”.
As for `CCOP(=O)(O)C(N)=O`, the Potency entry is “inactive”.
With `CCCCCCCCCCCCN=C(N)N`, the activity change, negative = inhibition is 0.224% [at 4.07 µM].
In the case of `CCCC[P+](CC)(CCCC)CCCC` (tested in a mixture with another compound), the Potency result is “inactive”.
Same read-out and setting: then `CCC1(CCC(C)C)C(=O)NC(=O)NC1=O`, with “inactive”.
On the same count and under the same terms, then `CC(C)(C)NCC(O)c1ccccc1Cl` (stereo not given), with “inactive”; and `Clc1ccccc1`, with “inactive”; and `C=CCc1ccc(OC(=O)Cc2ccccc2)c(OC)c1`, with 25.2 µM (active).
Still for that read-out and setting: the result for `CCCCCCCCCCCC[N+](C)(C)CCOc1ccccc1` reads “inactive”; that for `CC(=O)OC(c1ccccc1)C(Cl)(Cl)Cl` (stereo not given), “inactive”.
On to `C[C@]12C=CC3=C4CCC(=O)C=C4CC[C@H]3[C@@H]1CC[C@@H]2O`, for which the Potency result was “inactive”.
Same read-out and setting: the result for `CCC(=O)O[C@@H]1C=C2CCC3C(CCC4(C)C3CC[C@@H]4OC(=O)CC)C2CC1` (stereo not given in full) reads “inactive”; that for `COC(=O)C1(O)c2ccccc2-c2ccccc21`, “inactive”; that for `CC[N+]1(C)CCCC(OC(=O)C(O)(c2ccccc2)c2ccccc2)C1` (stereo not given), “inactive”.
For the compound `CC(C)c1ccc(OP(=O)(Oc2ccc(C(C)C)cc2)Oc2ccc(C(C)C)cc2)cc1`, the Potency result is “inactive”.
Consider `O=C(Cc1ccccc1)OCCc1ccccc1`, for which the Potency is 35.6 µM (active).
With `O=S(=O)(Cl)Cl`, the Potency entry was “inactive”.
On to `COc1ccccc1N1CCNCC1`, for which the Potency result was “inactive”.
As to `O=C(O)c1cc(Cl)ccc1Cl`, the Potency entry was “inactive”.
Turning to `CCN(C(C)=O)c1cccc(-c2ccnc3c(C#N)cnn23)c1`, the Potency result is “inactive”.
As for `C=CCN1C[C@H](C)N([C@H](c2ccc(C(=O)N(CC)CC)cc2)c2cccc(OC)c2)C[C@H]1C`, the Potency result is “inactive”.
